Data from PubChem BioAssay (NCI).
The panel holds about 79,000 compounds, 15% with a hit somewhere; the sample as a whole holds those more often. Unmarked numbers belong to inactive results. Activity calls are given as the source filed them. Rule as the data show it: active = growth inhibition above about 70%; inactive = the rest.

Assays:
[1] = NCI Yeast Anticancer Drug Screen. Data for the rad50 strain (AID 155);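 also: 0% = growth of vehicle-only cultures of the same strain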; conditions: S. cerevisiae rad50 strain growth inhibition; at 50.0 µM; hits give high values
Procedure, shortened: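 Vehicle-treated cultures provide the reference for the growth inhibition reported for compound-exposed, repair-deficient yeast.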

[2] = NCI Yeast Anticancer Drug Screen. Data for the mec2-1 strain (AID 157); conditions: S. cerevisiae mec2-1 strain, at 50.0 µM, hits give high values
Procedure, shortened: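 Mutant yeast (mec2-1) grown with compound; growth inhibition relative to vehicle control reported.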

[3] = NCI Yeast Anticancer Drug Screen. Data for the sgs1 mgt1 strain (AID 161);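 also: 0% = growth of cultures given vehicle only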; conditions: S. cerevisiae sgs1 mgt1 strain, at 50.0 µM, hits give high values
Procedure, shortened: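 Growth of a repair-deficient yeast mutant was monitored after compound treatment and expressed as inhibition relative to vehicle-treated cultures.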

[4] = NCI Yeast Anticancer Drug Screen. Data for the cln2 rad14 strain (AID 165);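 also: 0% = growth equal to vehicle treated cultures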; conditions: S. cerevisiae cln2 rad14 strain, at 50.0 µM, hits give high values
Procedure, shortened: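 Readout is yeast growth inhibition versus vehicle-treated controls, using a strain with cln2 and rad14 alterations exposed to compound.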

[5] = NCI Yeast Anticancer Drug Screen. Data for the bub3 strain (AID 167); conditions: S. cerevisiae bub3 mutant strain, at 50.0 µM, hits give high values
Procedure, shortened: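 Mutant yeast screening strain plus compound; vehicle-treated cultures serve as the 0% inhibition reference.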

[6] = NCI Yeast Anticancer Drug Screen. Data for the mlh1 rad18 strain (AID 175); conditions: S. cerevisiae mlh1 rad18 strain growth inhibition; at 50.0 µM; hits give high values
Procedure, shortened: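 Genetically defined yeast (DNA repair-deficient) exposed to compounds; growth inhibition determined relative to vehicle.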

## O=C(Cc1ccccc1)NC(CSCc1ccccc1)C(=O)O (stereo unspecified)
[1]
  growth inhibition: 9.85%
[2]
  growth inhibition: 19.2%
[3]
  growth inhibition: -15%
[4]
  growth inhibition: -39.1%
[5]
  growth inhibition: 10.8%
[6]
  growth inhibition: 40.2%

## O=C1Nc2ccccc2CS1
[1]
  growth inhibition: 0.55%
[2]
  growth inhibition: -4.9%
[3]
  growth inhibition: -2.1%
[4]
  growth inhibition: -5.85%
[5]
  growth inhibition: 6.95%
[6]
  growth inhibition: -1.05%

## NC1=C(O)/C(=N/NS(=O)(=O)c2ccccc2)C(c2cccc(Cl)c2)O1 (stereo unspecified)
[1]
  growth inhibition: 30.4%
[2]
  growth inhibition: 23.4%
[3]
  growth inhibition: 48.5%
[4]
  growth inhibition: 13.8%
[5]
  growth inhibition: 11.7%
[6]
  growth inhibition: 21.7%

## Cc1csc(-n2nc(C)cc2C)n1
[1]
  growth inhibition: -5.35%
[2]
  growth inhibition: -23.1%
[3]
  growth inhibition: -37.2%
[4]
  growth inhibition: 6.75%
[5]
  growth inhibition: -30.9%
[6]
  growth inhibition: -6.05%

## OCC1NCCCC1O (stereo unspecified)
[1]
  growth inhibition: -17.5%
[2]
  growth inhibition: -25.6%
[3]
  growth inhibition: -22.9%
[4]
  growth inhibition: -8.55%
[5]
  growth inhibition: -18.1%
[6]
  growth inhibition: -10%

## Cc1nc(N)c(N2CCN(S(=O)(=O)N(Cc3ccccc3)Cc3ccccc3)CC2)c(=O)[nH]1
[1]
  growth inhibition: -10.9%
[2]
  growth inhibition: 2.3%
[3]
  growth inhibition: 2.95%
[4]
  growth inhibition: -11.9%
[5]
  growth inhibition: 14.9%
[6]
  growth inhibition: 3.95%

## CC(=O)c1c(-c2ccc(Cl)cc2)c(C#N)c(=S)n(C2OC(CO)C(O)C(O)C2O)c1C (stereo unspecified)
[1]
  growth inhibition: -2.85%
[2]
  growth inhibition: -6.3%
[3]
  growth inhibition: 6.15%
[4]
  growth inhibition: 14.8%
[5]
  growth inhibition: -5.15%
[6]
  growth inhibition: 12.2%

## Cc1ccnc2c1NC(=O)c1cccnc1N2C1CC1
[1]
  growth inhibition: 2.35%
[2]
  growth inhibition: -1.95%
[3]
  growth inhibition: -8.6%
[4]
  growth inhibition: -9.35%
[5]
  growth inhibition: 6%
[6]
  growth inhibition: 20.8%

## c1ccc(Cc2[nH]nc(-c3n[nH]c(Cc4ccccc4)c3-c3ccccc3)c2-c2ccccc2)cc1
[1]
  growth inhibition: -28.8%
[2]
  growth inhibition: 18.1%
[3]
  growth inhibition: -9.65%
[4]
  growth inhibition: -8.35%
[5]
  growth inhibition: -20.6%
[6]
  growth inhibition: 8.4%

## C=C1C2C[C@@H]3OC4CC5O[C@]6(CC5OC4C(C)C3OC(=O)CC3CC[C@@H]4OC5C7OC8C[C@](CCC9CC(=C)[C@H](CCC(C[C@H]1C)O2)O9)(OC7C4O3)O[C@@H]85)C[C@@H]1O[C@@]2(CC(C)[C@@H]3OC(CC(=O)CCO)C(O)C[C@@H]3O2)CC(C)[C@@H]1O6 (stereo partly specified)
[1]
  growth inhibition: 84.5% (active)
[2]
  growth inhibition: 88.5% (active)
[3]
  growth inhibition: 88.6% (active)
[4]
  growth inhibition: 84.5% (active)
[5]
  growth inhibition: 87.5% (active)
[6]
  growth inhibition: 87.3% (active)

## O=C(NC1CCCCC1)Oc1ccc(-c2ccccc2)cc1Cl
[1]
  growth inhibition: 98.7% (active)
[2]
  growth inhibition: 99.3% (active)
[3]
  growth inhibition: 98.3% (active)
[4]
  growth inhibition: 98.2% (active)
[5]
  growth inhibition: 99% (active)
[6]
  growth inhibition: 99.1% (active)

## Fc1ccc(N=Cc2ccc(C=Nc3ccc(F)cc3)cc2)cc1
[1]
  growth inhibition: 20.9%
[2]
  growth inhibition: 30.1%
[3]
  growth inhibition: 18.7%
[4]
  growth inhibition: 10.2%
[5]
  growth inhibition: 38%
[6]
  growth inhibition: 27.2%

## CCOC(=O)c1c(OC)c(-c2ccccc2)c(=O)n2c3ccccc3n(C)c12
[1]
  growth inhibition: 18.2%
[2]
  growth inhibition: 9.05%
[3]
  growth inhibition: -0.2%
[4]
  growth inhibition: -4.1%
[5]
  growth inhibition: -1.1%
[6]
  growth inhibition: 9.9%

## N#C/C(c1ccccc1)=[N+](/[O-])O
[1]
  growth inhibition: 2.55%
[2]
  growth inhibition: -4.9%
[3]
  growth inhibition: 2.5%
[4]
  growth inhibition: -20.7%
[5]
  growth inhibition: -17.5%
[6]
  growth inhibition: 13.7%

## CC(CCc1nc2ccccc2[nH]1)c1nc2ccccc2[nH]1 (stereo unspecified)
[1]
  growth inhibition: -18.6%
[2]
  growth inhibition: 2.05%
[3]
  growth inhibition: -0.8%
[4]
  growth inhibition: 18.1%
[5]
  growth inhibition: 14.8%
[6]
  growth inhibition: 17.4%

## O=C(NCCCl)Nc1[nH]c(=O)ncc1Br
[1]
  growth inhibition: -13.2%
[2]
  growth inhibition: -12.7%
[3]
  growth inhibition: -10.8%
[4]
  growth inhibition: -44.4%
[5]
  growth inhibition: -6.85%
[6]
  growth inhibition: -12.3%

## CC(C)CC(=O)NC(C(=O)NC(C(=O)NC(CC(C)C)C(O)CC(=O)NC(C)C(=O)NC(CC(C)C)C(O)CC(=O)O)C(C)C)C(C)C (stereo unspecified)
[1]
  growth inhibition: 5.8%
[2]
  growth inhibition: -18.4%
[3]
  growth inhibition: -20.9%
[4]
  growth inhibition: 7.6%
[5]
  growth inhibition: 5.95%
[6]
  growth inhibition: -9.75%

## COc1ccc(OC)c(COC(=O)c2ccccc2)c1COC(=O)c1ccccc1
[1]
  growth inhibition: 26.1%
[2]
  growth inhibition: 3.9%
[3]
  growth inhibition: 20.2%
[4]
  growth inhibition: 4.2%
[5]
  growth inhibition: 1.6%
[6]
  growth inhibition: 5.7%

## OCc1ccc(-c2ccccc2)cc1
[1]
  growth inhibition: 4.4%
[2]
  growth inhibition: -14.6%
[3]
  growth inhibition: 4.6%
[4]
  growth inhibition: 8%
[5]
  growth inhibition: 3.7%
[6]
  growth inhibition: 28.8%

## COC(=O)c1ccccc1CC1Cc2ccc3c(c2C1)CCC3 (stereo unspecified)
[1]
  growth inhibition: -0.8%
[2]
  growth inhibition: 5.45%
[3]
  growth inhibition: -1.65%
[4]
  growth inhibition: -31.6%
[5]
  growth inhibition: 2.55%
[6]
  growth inhibition: 13.7%

## CC1(C)OC2COC(CN(N=O)C(N)=O)C2O1 (stereo unspecified)
[1]
  growth inhibition: 15.2%
[2]
  growth inhibition: -15.7%
[3]
  growth inhibition: -8.15%
[4]
  growth inhibition: -75%
[5]
  growth inhibition: -17.4%
[6]
  growth inhibition: 5.75%
